Source: the supplement of paper PMC8728848
This excerpt belongs to a sample that is enriched for the strongest signals.

B1: Surfactant Protein D (Human); Neck + Carbohydrate Recognition Domain (NCRD) (Homo sapiens) (protein)
chain: MLLFLLSALVLLTQPLGYLEAEMKTYSHRTMPSACTLVMCSSVESGLPGRDRDGREGPRGEKGDPGLPGAAGQAGMPGQAGPVGPKGDNGSVGEPGPKGDTGPSGPPGPPGVPGPAGREGALGKQGNIGPQGKPGPKGEAGPKGEVGAPGMQGSAGARGLAGPKGERGVPGERGVPGNTGAAGSAGAMGPQGSPGARGPPGLKGDKGIPGDKGAKGESGLPDVASLRQQVEALQGQVQHLQAAFSQYKKVELFPNGQSVGEKIFKTAQFVKPFTEAQLLCTQAGGQLASPRSAAENAALQQLVVAKNEAAFLSMTDSKTEGKFTYPTGESLVYSNWAPGEPNDDGGSEDCVEIFTNGKWNDRACGEKRLVVCEA
B2: IRp60B (Homo sapiens), Q9UGN4-3 (protein)
chain: MWLPWALLLLWVPAGDHSELSQNPKQAATQSELHYANLELLMWPLQEKPAPPREVEVEYSTVASPREELHYASVVFDSNTNRIAAQRPREEEPDSDYSVIRKT

Assays:
Assay in all cases: glycan array binding signal (z-score within array); higher = stronger binding
Gal(a1-2)Gal = details: glycan notation: IUPAC condensed, linker removed; mutation: F355A
Summary of the method: (§1)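 Glycan array binding is given as a within-array Z-score, which can be read as non-binding when negative. The arrays, 3228 of them, came from the Consortium for Functional Glycomics database and were retained only where the protein sequence was available. Z-scores were averaged across arrays of the same protein sequence at different concentrations or buffers and across linkers.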

Gal(a1-3)Gal(b1-4)Glc = details: glycan notation: IUPAC condensed, linker removed; mutation: F355A
Summary of the method: as §1

Gal(a1-3)GalNAc = details: glycan notation: IUPAC condensed, linker removed
Summary of the method: as §1

[1] = target: Gal(b1-4)GlcNAc(b1-2)Man(a1-3)[Gal(b1-4)GlcNAc(b1-2)Man(a1-6)]Man(b1-4)GlcNAc(b1-4)GlcNAc; details: glycan notation: IUPAC condensed, linker removed; mutation: F355A
Summary of the method: as §1

[2] = target: GalNAc(b1-3)Gal(a1-4)Gal(b1-4)GlcNAc; details: glycan notation: IUPAC condensed, linker removed; mutation: F355A
Summary of the method: as §1

[3] = target: GlcNAc(a1-6)Gal(b1-4)GlcNAc; details: glycan notation: IUPAC condensed, linker removed; mutation: F355A
Summary of the method: as §1

[4] = target: GlcNAc(b1-4)Gal(b1-4)GlcNAc; details: glycan notation: IUPAC condensed, linker removed; mutation: F355A
Summary of the method: as §1

[5] = target: GlcNAc(b1-4)GlcNAc(b1-4)GlcNAc; details: glycan notation: IUPAC condensed, linker removed; mutation: F355A
Summary of the method: as §1

[6] = target: GlcNAc(b1-4)GlcNAc(b1-4)GlcNAc(b1-4)GlcNAc(b1-4)GlcNAc; details: glycan notation: IUPAC condensed, linker removed; mutation: F355A
Summary of the method: as §1

Kdn(a2-3)Gal(b1-4)GlcNAc = details: glycan notation: IUPAC condensed, linker removed; mutation: F355A
Summary of the method: as §1

[7] = target: Man(a1-2)Man(a1-2)Man(a1-6)[Man(a1-3)]Man; details: glycan notation: IUPAC condensed, linker removed; mutation: F355A
Summary of the method: as §1

[8] = target: Man(a1-2)Man(a1-3)[Man(a1-2)Man(a1-6)]Man; details: glycan notation: IUPAC condensed, linker removed; mutation: F355A
Summary of the method: as §1

[9] = target: Man(a1-2)Man(a1-3)[Man(a1-2)Man(a1-6)]Man(a1-6)[Man(a1-2)Man(a1-2)Man(a1-3)]Man; details: glycan notation: IUPAC condensed, linker removed; mutation: F355A
Summary of the method: as §1

[10] = target: Man(a1-2)Man(a1-6)[Man(a1-3)]Man(a1-6)[Man(a1-2)Man(a1-2)Man(a1-3)]Man(b1-4)GlcNAc(b1-4)GlcNAc; details: glycan notation: IUPAC condensed, linker removed; mutation: F355A
Summary of the method: as §1

[11] = target: Man(a1-3)[Man(a1-6)]Man(a1-6)[Man(a1-2)Man(a1-3)]Man(b1-4)GlcNAc(b1-4)GlcNAc; details: glycan notation: IUPAC condensed, linker removed; mutation: F355A
Summary of the method: as §1

[12] = target: Man(a1-3)[Man(a1-6)]Man(a1-6)[Man(a1-3)]Man; details: glycan notation: IUPAC condensed, linker removed; mutation: F355A
Summary of the method: as §1

[13] = target: Man(a1-3)[Man(a1-6)]Man(a1-6)[Man(a1-3)]Man(b1-4)GlcNAc(b1-4)GlcNAc; details: glycan notation: IUPAC condensed, linker removed; mutation: F355A
Summary of the method: as §1

[14] = target: Neu5Ac(a2-6)Gal(b1-4)GlcNAc(b1-2)Man(a1-6)[Gal(b1-4)GlcNAc(b1-2)Man(a1-3)]Man(b1-4)GlcNAc(b1-4)GlcNAc; details: glycan notation: IUPAC condensed, linker removed; mutation: F355A
Summary of the method: as §1

[15] = target: Neu5Gc(a2-3)Gal(b1-4)[Fuc(a1-3)]GlcNAc; details: glycan notation: IUPAC condensed, linker removed
Summary of the method: as §1

Gal(a1-4)Gal(b1-4)Glc = details: glycan notation: IUPAC condensed, linker removed
Summary of the method: as §1

[16] = target: Gal(b1-3)GalNAc(b1-4)Gal(b1-4)Glc; details: glycan notation: IUPAC condensed, linker removed
Summary of the method: as §1

[17] = target: Gal(b1-4)GalNAc(a1-3)[Fuc(a1-2)]Gal(b1-4)GlcNAc; details: glycan notation: IUPAC condensed, linker removed
Summary of the method: as §1

[18] = target: Gal(b1-4)GlcNAc(b1-3)[Gal(b1-4)GlcNAc(b1-6)]GalNAc; details: glycan notation: IUPAC condensed, linker removed
Summary of the method: as §1

[19] = target: Gal3S(b1-3)[Fuc(a1-4)]GlcNAc; details: glycan notation: IUPAC condensed, linker removed
Summary of the method: as §1

Gal6S(b1-4)Glc6S = details: glycan notation: IUPAC condensed, linker removed
Summary of the method: as §1

Glc(a1-4)Glc = details: glycan notation: IUPAC condensed, linker removed
Summary of the method: as §1

[20] = target: GlcNAc(b1-2)Gal(b1-3)GalNAc; details: glycan notation: IUPAC condensed, linker removed
Summary of the method: as §1

[21] = target: Neu5Ac(a2-3)[GalNAc(b1-4)]Gal(b1-4)Glc; details: glycan notation: IUPAC condensed, linker removed
Summary of the method: as §1

[22] = target: Neu5Ac(a2-6)Gal(b1-4)GlcNAc(b1-3)Gal(b1-4)[Fuc(a1-3)]GlcNAc(b1-3)Gal(b1-4)[Fuc(a1-3)]GlcNAc; details: glycan notation: IUPAC condensed, linker removed
Summary of the method: as §1

[23] = target: Neu5Ac(a2-8)Neu5Ac(a2-8)Neu5Ac(a2-3)Gal(b1-4)Glc; details: glycan notation: IUPAC condensed, linker removed
Summary of the method: as §1

[24] = target: Neu5Gc(a2-3)Gal(b1-3)GlcNAc; details: glycan notation: IUPAC condensed, linker removed
Summary of the method: as §1

Row | Binder | glycan array binding signal (z-score) (Gal(a1-2)Gal) | glycan array binding signal (z-score) (Gal(a1-3)Gal(b1-4)Glc) | glycan array binding signal (z-score) (Gal(a1-3)GalNAc; mutation: F355A) | glycan array binding signal (z-score) [1] | glycan array binding signal (z-score) [2] | glycan array binding signal (z-score) [3] | glycan array binding signal (z-score) [4] | glycan array binding signal (z-score) [5] | glycan array binding signal (z-score) [6] | glycan array binding signal (z-score) (Kdn(a2-3)Gal(b1-4)GlcNAc) | glycan array binding signal (z-score) [7] | glycan array binding signal (z-score) [8] | glycan array binding signal (z-score) [9] | glycan array binding signal (z-score) [10] | glycan array binding signal (z-score) [11] | glycan array binding signal (z-score) [12] | glycan array binding signal (z-score) [13] | glycan array binding signal (z-score) [14] | glycan array binding signal (z-score) ([15]; mutation: F355A) | glycan array binding signal (z-score) (Gal(a1-3)GalNAc) | glycan array binding signal (z-score) (Gal(a1-4)Gal(b1-4)Glc) | glycan array binding signal (z-score) [16] | glycan array binding signal (z-score) [17] | glycan array binding signal (z-score) [18] | glycan array binding signal (z-score) [19] | glycan array binding signal (z-score) (Gal6S(b1-4)Glc6S) | glycan array binding signal (z-score) (Glc(a1-4)Glc) | glycan array binding signal (z-score) [20] | glycan array binding signal (z-score) [21] | glycan array binding signal (z-score) [22] | glycan array binding signal (z-score) [23] | glycan array binding signal (z-score) [24] | glycan array binding signal (z-score) [15]
1 | B1 | -0.16 | -0.099 | -0.129 | -0.104 | -0.138 | -0.164 | -0.146 | -0.155 | -0.122 | -0.072 | 2.74 | 4.68 | 15 | 1.59 | 2.15 | 5.56 | 2.12 | -0.15 | -0.145 | – | – | – | – | – | – | – | – | – | – | – | – | – | –
2 | B2 | – | – | – | – | – | – | – | – | – | – | – | – | – | – | – | – | – | – | – | 0.074 | 5.38 | 2.68 | -0.378 | 4.42 | 4.5 | -0.421 | -0.26 | -0.44 | -0.323 | 1.2 | 1.18 | -0.475 | -0.107
